# Laboratory results: the supplement of paper PMC8728848
# This is one part of a sample in which the strongest signals are shown more often than they occur.
# Tests used:
# Assay in all cases: glycan array binding signal (z-score within array); higher = stronger binding
# [1] = system: Gal(b1-3)GlcNAc(a1-6)Gal(b1-4)GlcNAc; conditions: glycan notation: IUPAC condensed, linker removed
# Outline: (§1)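 The Consortium for Functional Glycomics database supplied 3228 glycan arrays, of which those lacking an available protein sequence were dropped. The binding signal, a within-array Z-score, was averaged across arrays of the same protein sequence and across linkers. Negative scores can be read as non-binding.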
# [2] = system: Gal(a1-4)GlcNAc; conditions: glycan notation: IUPAC condensed, linker removed
# Outline: as §1
# [3] = system: Gal(b1-3)GalNAc(b1-4)Gal(b1-4)Glc; conditions: glycan notation: IUPAC condensed, linker removed
# Outline: as §1
# [4] = system: Gal(b1-2)Gal; conditions: glycan notation: IUPAC condensed, linker removed
# Outline: as §1
# [5] = system: Gal(b1-3)Gal; conditions: glycan notation: IUPAC condensed, linker removed
# Outline: as §1
# [6] = system: Gal(a1-4)Gal(b1-4)GlcNAc; conditions: glycan notation: IUPAC condensed, linker removed
# Outline: as §1
# [7] = system: Gal(a1-6)Glc; conditions: glycan notation: IUPAC condensed, linker removed
# Outline: as §1
# [8] = system: Gal(b1-3)GlcNAc(b1-2)Man(a1-3)[GlcNAc(b1-4)][Gal(b1-3)GlcNAc(b1-2)Man(a1-6)]Man(b1-4)GlcNAc(b1-4)GlcNAc; conditions: glycan notation: IUPAC condensed, linker removed
# Outline: as §1
# [9] = system: Gal(b1-3)GalNAc(b1-4)[Neu5Ac(a2-3)]Gal(b1-4)Glc; conditions: glycan notation: IUPAC condensed, linker removed
# Outline: as §1
# [10] = system: Gal(b1-3)GalNAc(a1-3)[Fuc(a1-2)]Gal(b1-4)GlcNAc; conditions: glycan notation: IUPAC condensed, linker removed
# Outline: as §1
# [11] = system: Gal(b1-3)GlcNAc(b1-3)Gal(b1-4)GlcNAc(b1-6)[Gal(b1-3)GlcNAc(b1-3)]Gal(b1-4)Glc; conditions: glycan notation: IUPAC condensed, linker removed
# Outline: as §1
# [12] = system: Gal(a1-4)Gal(b1-4)Glc; conditions: glycan notation: IUPAC condensed, linker removed
# Outline: as §1
# [13] = system: Gal(b1-3)Gal(b1-4)GlcNAc(b1-2)Man(a1-3)[Gal(b1-3)Gal(b1-4)GlcNAc(b1-2)Man(a1-6)]Man(b1-4)GlcNAc(b1-4)GlcNAc; conditions: glycan notation: IUPAC condensed, linker removed
# Outline: as §1
# [14] = system: Gal(b1-3)GlcNAc(b1-2)Man(a1-3)[Gal(b1-3)GlcNAc(b1-2)Man(a1-6)]Man(b1-4)GlcNAc(b1-4)GlcNAc; conditions: glycan notation: IUPAC condensed, linker removed
# Outline: as §1
# [15] = system: Gal(b1-3)GalNAc(b1-3)Gal; conditions: glycan notation: IUPAC condensed, linker removed; mutation: R125K
# Outline: as §1
# [16] = system: Gal(b1-3)GlcNAc(b1-3)Gal(b1-4)GlcNAc(b1-2)[Gal(b1-3)GlcNAc(b1-3)Gal(b1-4)GlcNAc(b1-6)]Man(a1-6)[Gal(b1-3)GlcNAc(b1-3)Gal(b1-4)GlcNAc(b1-2)Man(a1-3)]Man(b1-4)GlcNAc(b1-4)[Fuc(a1-6)]GlcNAc; conditions: glycan notation: IUPAC condensed, linker removed
# Outline: as §1
# [17] = system: Gal(b1-3)GalNAc(b1-3)Gal(b1-4)Glc; conditions: glycan notation: IUPAC condensed, linker removed
# Outline: as §1
# [18] = system: Gal(b1-3)GalNAc(b1-3)Gal(a1-4)Gal(b1-4)Glc; conditions: glycan notation: IUPAC condensed, linker removed
# Outline: as §1
# [19] = system: Gal(b1-3)GlcNAc(b1-3)Gal(b1-4)GlcNAc; conditions: glycan notation: IUPAC condensed, linker removed
# Outline: as §1
# [20] = system: Gal(b1-3)GlcNAc(b1-2)Man(a1-3)[Gal(b1-3)GlcNAc(b1-2)Man(a1-6)]Man(b1-4)GlcNAc(b1-4)[Fuc(a1-6)]GlcNAc; conditions: glycan notation: IUPAC condensed, linker removed
# Outline: as §1
# Sequence of 6RG (Lolium perenne) (chain, as listed by the source): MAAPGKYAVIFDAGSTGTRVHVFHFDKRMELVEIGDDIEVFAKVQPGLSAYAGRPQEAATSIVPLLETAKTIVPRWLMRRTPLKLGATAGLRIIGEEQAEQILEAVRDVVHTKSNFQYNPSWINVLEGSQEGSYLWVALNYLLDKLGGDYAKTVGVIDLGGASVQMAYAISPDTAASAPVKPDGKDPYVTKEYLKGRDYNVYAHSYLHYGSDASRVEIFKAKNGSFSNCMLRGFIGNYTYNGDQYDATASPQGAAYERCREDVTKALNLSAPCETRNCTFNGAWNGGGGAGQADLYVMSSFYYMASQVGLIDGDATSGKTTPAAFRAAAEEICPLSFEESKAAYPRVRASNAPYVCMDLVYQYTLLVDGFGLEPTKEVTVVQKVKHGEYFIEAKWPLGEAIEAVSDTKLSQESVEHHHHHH
# Sequence of CHI3L1 (Homo sapiens), P36222 (P36222 whole entry): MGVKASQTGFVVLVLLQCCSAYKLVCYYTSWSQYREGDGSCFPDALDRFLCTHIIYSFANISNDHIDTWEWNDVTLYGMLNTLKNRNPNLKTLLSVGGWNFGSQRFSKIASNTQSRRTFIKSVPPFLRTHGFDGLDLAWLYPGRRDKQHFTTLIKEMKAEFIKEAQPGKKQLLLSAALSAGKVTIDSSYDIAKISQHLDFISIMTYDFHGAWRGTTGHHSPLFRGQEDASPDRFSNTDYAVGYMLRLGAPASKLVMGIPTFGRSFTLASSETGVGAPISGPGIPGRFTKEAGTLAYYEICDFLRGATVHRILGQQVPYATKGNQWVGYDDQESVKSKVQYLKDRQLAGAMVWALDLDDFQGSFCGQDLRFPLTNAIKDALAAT
# Sequence of Regenerating Gene IV (Homo sapiens), Q9BYZ8 (Q9BYZ8 whole entry, looked up): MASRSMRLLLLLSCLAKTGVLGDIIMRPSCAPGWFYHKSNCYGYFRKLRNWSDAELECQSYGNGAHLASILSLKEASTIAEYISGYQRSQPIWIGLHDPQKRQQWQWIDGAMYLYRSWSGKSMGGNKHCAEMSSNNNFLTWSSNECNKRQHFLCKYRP
# Sequence of PILRb (Mus musculus), Q2YSF2 (Q2YSF2 entry or part of it): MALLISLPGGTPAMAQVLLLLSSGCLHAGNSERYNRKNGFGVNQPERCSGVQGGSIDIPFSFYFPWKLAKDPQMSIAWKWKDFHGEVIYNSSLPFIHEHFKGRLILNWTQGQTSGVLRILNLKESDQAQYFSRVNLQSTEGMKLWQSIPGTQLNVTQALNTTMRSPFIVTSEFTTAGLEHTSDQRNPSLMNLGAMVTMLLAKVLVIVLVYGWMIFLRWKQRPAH
# Sequence of PILRa (Mus musculus), Q2YSF3 (Q2YSF3 entry or part of it): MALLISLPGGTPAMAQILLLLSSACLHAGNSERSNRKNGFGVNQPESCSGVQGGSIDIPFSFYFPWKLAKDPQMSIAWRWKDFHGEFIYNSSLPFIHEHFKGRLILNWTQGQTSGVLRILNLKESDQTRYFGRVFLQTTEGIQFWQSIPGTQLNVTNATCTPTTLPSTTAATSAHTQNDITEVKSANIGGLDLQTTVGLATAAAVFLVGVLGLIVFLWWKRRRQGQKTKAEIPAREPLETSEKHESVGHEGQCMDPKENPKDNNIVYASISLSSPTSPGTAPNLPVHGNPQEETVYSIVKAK
# Sequence of Avaren (Actinomycete K97) (chain, as listed by the source): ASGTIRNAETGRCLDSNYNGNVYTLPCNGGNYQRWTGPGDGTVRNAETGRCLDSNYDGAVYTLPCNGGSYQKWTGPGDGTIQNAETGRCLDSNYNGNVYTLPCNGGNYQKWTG
# Sequence of C3b (Homo sapiens), P01024 (P01024 23-667): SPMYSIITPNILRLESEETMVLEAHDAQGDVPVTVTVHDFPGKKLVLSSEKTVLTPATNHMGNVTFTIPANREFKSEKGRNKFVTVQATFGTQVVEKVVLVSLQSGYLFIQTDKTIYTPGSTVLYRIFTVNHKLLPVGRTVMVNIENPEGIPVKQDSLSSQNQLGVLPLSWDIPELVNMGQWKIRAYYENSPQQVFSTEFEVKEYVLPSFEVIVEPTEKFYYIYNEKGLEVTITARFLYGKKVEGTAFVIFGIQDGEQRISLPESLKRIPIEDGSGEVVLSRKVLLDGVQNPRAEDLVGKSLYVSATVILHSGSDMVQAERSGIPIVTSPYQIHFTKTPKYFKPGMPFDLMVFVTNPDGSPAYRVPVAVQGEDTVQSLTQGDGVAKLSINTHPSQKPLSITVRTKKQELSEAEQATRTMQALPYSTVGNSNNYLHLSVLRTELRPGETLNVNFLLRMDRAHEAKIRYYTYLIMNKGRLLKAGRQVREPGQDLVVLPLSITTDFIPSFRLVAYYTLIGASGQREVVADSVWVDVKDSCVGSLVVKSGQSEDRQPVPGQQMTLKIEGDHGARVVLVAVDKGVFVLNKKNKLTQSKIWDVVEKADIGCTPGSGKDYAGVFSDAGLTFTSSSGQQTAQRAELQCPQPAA
# Sequence of CHT (Homo sapiens) (chain, as listed by the source): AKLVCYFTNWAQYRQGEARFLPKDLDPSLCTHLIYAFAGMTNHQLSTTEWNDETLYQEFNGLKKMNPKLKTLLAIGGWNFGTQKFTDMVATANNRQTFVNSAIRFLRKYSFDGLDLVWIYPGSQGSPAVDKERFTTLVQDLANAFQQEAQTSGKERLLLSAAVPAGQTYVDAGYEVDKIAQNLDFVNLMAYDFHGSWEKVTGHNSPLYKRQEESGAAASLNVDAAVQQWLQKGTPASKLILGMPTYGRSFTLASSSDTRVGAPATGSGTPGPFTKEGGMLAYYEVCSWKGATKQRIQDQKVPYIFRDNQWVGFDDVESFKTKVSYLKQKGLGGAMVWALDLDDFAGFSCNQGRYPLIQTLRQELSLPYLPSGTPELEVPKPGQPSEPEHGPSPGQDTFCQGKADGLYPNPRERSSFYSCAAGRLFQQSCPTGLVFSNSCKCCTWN
# Sequence of Neurocan (Homo sapiens), O14594 (O14594 other isoform, or with tags, fused parts or gaps): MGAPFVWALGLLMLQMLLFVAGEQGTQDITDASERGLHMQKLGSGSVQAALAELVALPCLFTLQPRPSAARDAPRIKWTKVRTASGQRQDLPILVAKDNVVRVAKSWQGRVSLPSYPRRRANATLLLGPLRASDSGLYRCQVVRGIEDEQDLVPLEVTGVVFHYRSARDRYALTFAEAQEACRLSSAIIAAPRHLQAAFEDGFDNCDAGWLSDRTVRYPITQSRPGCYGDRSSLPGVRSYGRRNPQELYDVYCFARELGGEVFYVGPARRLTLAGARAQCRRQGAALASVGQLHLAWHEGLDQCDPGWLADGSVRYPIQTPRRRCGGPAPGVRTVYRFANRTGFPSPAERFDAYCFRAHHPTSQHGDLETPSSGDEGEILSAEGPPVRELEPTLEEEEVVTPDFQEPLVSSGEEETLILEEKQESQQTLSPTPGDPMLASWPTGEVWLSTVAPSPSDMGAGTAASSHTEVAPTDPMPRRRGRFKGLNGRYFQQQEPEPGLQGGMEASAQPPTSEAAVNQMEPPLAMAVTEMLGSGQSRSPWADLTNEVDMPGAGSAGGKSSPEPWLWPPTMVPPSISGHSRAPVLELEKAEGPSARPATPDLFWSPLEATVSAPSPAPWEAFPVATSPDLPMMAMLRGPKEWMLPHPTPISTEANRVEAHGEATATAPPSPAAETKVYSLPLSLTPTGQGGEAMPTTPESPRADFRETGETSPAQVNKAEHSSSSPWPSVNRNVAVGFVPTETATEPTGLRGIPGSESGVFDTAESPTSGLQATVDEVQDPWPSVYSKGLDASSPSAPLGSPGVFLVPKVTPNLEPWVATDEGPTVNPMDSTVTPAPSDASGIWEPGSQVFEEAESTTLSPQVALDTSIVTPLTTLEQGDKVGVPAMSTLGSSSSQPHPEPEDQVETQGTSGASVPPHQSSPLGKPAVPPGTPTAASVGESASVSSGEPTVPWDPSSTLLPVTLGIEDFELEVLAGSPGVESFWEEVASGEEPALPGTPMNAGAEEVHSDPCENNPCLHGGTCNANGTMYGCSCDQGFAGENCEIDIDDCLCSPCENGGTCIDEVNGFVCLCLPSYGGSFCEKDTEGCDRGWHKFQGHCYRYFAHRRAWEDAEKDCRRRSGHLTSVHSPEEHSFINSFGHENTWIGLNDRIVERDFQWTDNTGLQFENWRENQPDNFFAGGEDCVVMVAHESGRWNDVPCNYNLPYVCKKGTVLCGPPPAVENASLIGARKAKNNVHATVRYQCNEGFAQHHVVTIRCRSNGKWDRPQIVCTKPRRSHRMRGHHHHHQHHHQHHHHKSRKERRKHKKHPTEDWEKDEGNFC
# Sequence of wLAT-1A (Homo sapiens), Q01650 (Q01650 whole entry): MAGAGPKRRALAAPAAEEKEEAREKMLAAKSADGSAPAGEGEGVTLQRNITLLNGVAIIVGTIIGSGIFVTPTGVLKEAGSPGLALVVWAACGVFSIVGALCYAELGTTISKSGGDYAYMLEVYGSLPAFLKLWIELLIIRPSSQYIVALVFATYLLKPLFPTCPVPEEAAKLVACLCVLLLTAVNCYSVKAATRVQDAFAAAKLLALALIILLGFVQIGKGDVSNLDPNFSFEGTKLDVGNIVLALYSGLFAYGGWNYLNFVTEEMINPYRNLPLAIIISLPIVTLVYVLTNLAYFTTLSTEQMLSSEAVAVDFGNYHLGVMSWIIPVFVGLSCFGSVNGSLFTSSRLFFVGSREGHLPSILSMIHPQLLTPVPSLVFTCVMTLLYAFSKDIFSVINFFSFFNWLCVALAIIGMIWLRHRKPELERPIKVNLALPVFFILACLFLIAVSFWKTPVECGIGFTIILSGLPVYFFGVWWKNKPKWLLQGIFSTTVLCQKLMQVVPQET
substance,measurement,setting,value
"Neurocan (Homo sapiens), O14594",glycan array binding signal (z-score),[1],-0.985
"C3b (Homo sapiens), P01024",glycan array binding signal (z-score),[2],-0.904
same,glycan array binding signal (z-score),[3],-0.644
"HARE (Homo sapiens), Q8WWQ8",glycan array binding signal (z-score),[4],-0.074
same,glycan array binding signal (z-score),[5],2.26
"CHI3L1 (Homo sapiens), P36222",glycan array binding signal (z-score),[6],-0.117
same,glycan array binding signal (z-score),[7],-0.088
same,glycan array binding signal (z-score),[4],-0.006
same,glycan array binding signal (z-score),[8],0.123
"wLAT-1A (Homo sapiens), Q01650",glycan array binding signal (z-score),[9],-0.218
"PILRa (Mus musculus), Q2YSF3",glycan array binding signal (z-score),[10],-0.192
same,glycan array binding signal (z-score),[11],-0.146
"PILRb (Mus musculus), Q2YSF2",glycan array binding signal (z-score),[12],0.026
same,glycan array binding signal (z-score),[4],-0.075
same,glycan array binding signal (z-score),[13],0.382
same,glycan array binding signal (z-score),[14],0.611
"Siglec-8 (Homo sapiens), Q9NYZ4",glycan array binding signal (z-score),[12]; mutation: R125K,0.026
same,glycan array binding signal (z-score),[13],-0.073
same,glycan array binding signal (z-score),[15],-0.035
same,glycan array binding signal (z-score),[1],-0.162
same,glycan array binding signal (z-score),[16],0.166
CHT (Homo sapiens),glycan array binding signal (z-score),"[2]; mutation: D138V, E140I",0.017
MpAFP RI GFP (Marinomonas primoryensis),glycan array binding signal (z-score),[9],-0.54
same,glycan array binding signal (z-score),[8],1.37
6RG (Lolium perenne),glycan array binding signal (z-score),[12],6.7
same,glycan array binding signal (z-score),[17],6.16
same,glycan array binding signal (z-score),[3],0.249
"Regenerating Gene IV (Homo sapiens), Q9BYZ8",glycan array binding signal (z-score),[18],-0.44
same,glycan array binding signal (z-score),[5],-0.546
same,glycan array binding signal (z-score),[19],-0.615
Avaren (Actinomycete K97),glycan array binding signal (z-score),[20],-0.081
same,glycan array binding signal (z-score),[16],1.97
